# Potency and affinity values are given separately. Results filed as inconclusive are left out. Activity calls are given as the source filed them.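 The calls were made as follows: active = fitted half-maximal concentration for viability loss no higher than twice the top valid dose, in every repeat run; inconclusive = repeat runs disagree, flat partial loss, or poor curve fit; inactive = the rest.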
# Experiment: IOSE-T80 viability loss, PAX8-independent line – cell-based, cherry-pick, selectivity assay for PAX8 inhibitor project, dose response (AID 687032);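 also: cells exposed to compound for 96 h before reading; 0% = neutral control wells and -100% = 2 µM mitoxantrone kill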
# Details: CellTiterGlo ATP luminescence, 96 h; series mostly up to 35 µM; activity change, negative = viability loss: at the top concentration
row,SMILES,"activity change, negative = viability loss"
1,C[C@@H]1CCCCO[C@H](CN(C)Cc2ccc(C(F)(F)F)cc2)[C@H](C)CN([C@H](C)CO)C(=O)c2cc(NS(=O)(=O)c3ccc(F)cc3)ccc2O1,7.65% (inactive)
2,C[C@@H]1CN([C@H](C)CO)C(=O)c2cc(NC(=O)c3ccncc3)ccc2O[C@@H](C)CCCCO[C@H]1CN(C)Cc1ccc(C(F)(F)F)cc1,21.3% (inactive)
3,O=C(C[C@H]1CC[C@H]2[C@@H](COC[C@@H](O)CN2S(=O)(=O)c2ccccc2Cl)O1)N1CCC(Cc2ccccc2)CC1,21.8% (inactive)
4,C[C@@H]1CN([C@@H](C)CO)C(=O)c2ccccc2-c2ccccc2CO[C@H]1CN(C)Cc1ccccc1C(F)(F)F,8.8% (inactive)
5,C[C@@H]1CN([C@@H](C)CO)S(=O)(=O)c2ccc(C#Cc3ccccc3F)cc2O[C@H]1CN(C)CC1CCOCC1,-3.78% (inactive)
6,C[C@@H]1CN([C@@H](C)CO)C(=O)Cc2cc(NC(=O)Nc3ccc(C(F)(F)F)cc3)ccc2O[C@H]1CN(C)S(=O)(=O)c1ccc(F)cc1,12.7% (inactive)
7,C[C@@H]1CCCCO[C@H](CN(C)C(=O)Nc2ccc(F)cc2)[C@@H](C)CN([C@@H](C)CO)C(=O)c2cc(NC(=O)Nc3ccc(C(F)(F)F)cc3)ccc2O1,15.1% (inactive)
8,C[C@@H]1CCCCO[C@@H](CN(C)Cc2ccc(C(F)(F)F)cc2)[C@H](C)CN([C@H](C)CO)C(=O)c2cc(NS(=O)(=O)c3ccc(Cl)cc3)ccc2O1,-7.96% (inactive)
9,C[C@@H]1CCCCO[C@@H](CN(C)C(=O)C2CCCCC2)[C@H](C)CN([C@H](C)CO)C(=O)c2cc(NC(=O)Nc3ccc(F)cc3)ccc2O1,4.23% (inactive)
10,C[C@H](CO)N1C[C@H](C)[C@H](CN(C)Cc2ccc(Cl)c(Cl)c2)Oc2c(NS(=O)(=O)c3ccc(Cl)cc3)cccc2C1=O,18.4% (inactive)
11,C[C@@H]1CCCCO[C@@H](CN(C)Cc2ccc(Cl)c(Cl)c2)[C@H](C)CN([C@@H](C)CO)C(=O)c2cc(NC(=O)Cc3ccccc3)ccc2O1,7.48% (inactive)
12,C[C@H](CO)N1C[C@H](C)[C@H](CN(C)Cc2ccc3c(c2)OCO3)Oc2ccc(NC(=O)Nc3cccc4ccccc34)cc2C1=O,15.1% (inactive)
13,COc1ccccc1-c1ccc2c(c1)[C@H]1[C@H](CCN1S(=O)(=O)c1ccccc1F)[C@H](CO)N2,17.8% (inactive)
14,C[C@@H]1CN([C@H](C)CO)C(=O)c2cc(NC(=O)c3ccccc3)ccc2O[C@@H](C)CCCCO[C@H]1CN(C)Cc1ccc(C(F)(F)F)cc1,13.8% (inactive)
15,C[C@H]1CCCCO[C@@H](CN(C)C(=O)c2ccccc2)[C@@H](C)CN([C@@H](C)CO)C(=O)c2cc(NC(=O)Nc3ccc(C(F)(F)F)cc3)ccc2O1,11.5% (inactive)
16,Cc1ccc(S(=O)(=O)N(C)C[C@H]2Oc3c(NC(=O)Nc4ccc(F)cc4)cccc3C(=O)N([C@@H](C)CO)C[C@H]2C)cc1,10.1% (inactive)
17,O=S(=O)(c1ccc(F)cc1)N1C[C@H]2[C@@H](c3ccccc31)[C@H](CO)N2Cc1ccccc1Cl,16.4% (inactive)
18,Cc1ccc(S(=O)(=O)N(C)C[C@H]2OCCCC[C@@H](C)Oc3ccc(NS(=O)(=O)c4ccc(F)cc4)cc3C(=O)N([C@@H](C)CO)C[C@H]2C)cc1,6.36% [at 30 µM] (inactive)
19,C[C@H](CO)N1C[C@H](C)[C@@H](CN(C)CC2CCCCC2)Oc2ccc(NC(=O)Nc3ccc4c(c3)OCO4)cc2CC1=O,9.23% (inactive)
20,O=C(C[C@@H]1C[C@H]2c3cc(NC(=O)C4CCOCC4)ccc3O[C@H]2[C@H](CO)O1)NCc1ccc(Oc2ccccc2)cc1,0.992% (inactive)

row,SMILES,"activity change, negative = viability loss"
1,C[C@H]1CCCCO[C@@H](CN(C)Cc2ccc(C(F)(F)F)cc2)[C@@H](C)CN([C@@H](C)CO)C(=O)c2cc(NS(=O)(=O)c3cccs3)ccc2O1,-1.09% (inactive)
2,C[C@H](CO)N1C[C@H](C)[C@@H](CN(C)Cc2ccc(Cl)c(Cl)c2)OCCCC[C@H](C)Oc2ccc(NC(=O)Nc3ccc(C(F)(F)F)cc3)cc2C1=O,0.162% (inactive)
3,C[C@@H]1CCCCO[C@H](CN(C)C(=O)C2CCCCC2)[C@@H](C)CN([C@@H](C)CO)C(=O)c2cc(NC(=O)Nc3ccccc3)ccc2O1,15.8% (inactive)
4,C[C@@H]1CN([C@H](C)CO)C(=O)Cc2cc(NC(=O)Nc3ccc(F)cc3)ccc2O[C@@H]1CN(C)Cc1ccc(Cl)c(Cl)c1,16% (inactive)
5,C[C@H]1CN([C@@H](C)CO)C(=O)CCCn2nncc2CO[C@@H]1CN(C)C(=O)Nc1ccc(-c2cccs2)cc1,12.2% (inactive)
6,C[C@@H]1CCCCO[C@H](CN(C)CC2CCCCC2)[C@H](C)CN([C@H](C)CO)C(=O)c2cc(NS(=O)(=O)c3ccc(Cl)cc3)ccc2O1,16.5% (inactive)
7,Cc1cccc(S(=O)(=O)N2CC[C@@H]3[C@H](CO)Nc4ccc(C5=CCCCC5)cc4[C@@H]32)c1,18.9% (inactive)
8,C[C@H]1CN([C@@H](C)CO)C(=O)c2c(c3ccccc3n2C)-c2ccccc2CO[C@@H]1CN(C)Cc1ccc(-c2ccccc2)cc1,9.16% [at 30 µM] (inactive)
9,C[C@@H]1CN([C@@H](C)CO)C(=O)c2c(c3ccccc3n2C)-c2ccccc2CO[C@H]1CN(C)C(=O)Nc1ccc2c(c1)OCO2,17.8% (inactive)
10,CN1c2ccc(C#Cc3cccnc3)cc2[C@@H]2[C@@H](CCN2C(=O)Cc2cccnc2)[C@@H]1CO,4.83% (inactive)
11,C[C@@H]1CN([C@@H](C)CO)C(=O)c2cc(NS(=O)(=O)c3ccc(F)cc3)ccc2O[C@@H](C)CCCCO[C@H]1CN(C)Cc1ccc(C(F)(F)F)cc1,0.628% (inactive)
12,C[C@@H]1CN([C@@H](C)CO)C(=O)c2cc(NC(=O)Nc3ccc(C(F)(F)F)cc3)ccc2O[C@@H](C)CCCCO[C@H]1CN(C)Cc1ccc(Cl)c(Cl)c1,10.2% (inactive)
13,C[C@H](CO)N1C[C@H](C)[C@@H](CN(C)Cc2ccc(C(F)(F)F)cc2)Oc2ccc(NS(=O)(=O)c3ccc(F)cc3)cc2CC1=O,12% [at 30 µM] (inactive)
14,C[C@@H]1CCCCO[C@@H](CN(C)C(=O)C2CCCCC2)[C@H](C)CN([C@H](C)CO)C(=O)c2cc(NS(=O)(=O)c3ccc(Cl)cc3)ccc2O1,4.39% (inactive)
15,COc1cccc(-c2ccc3c(c2)[C@@H]2[C@@H](CCN2C(=O)NC2CCCCC2)[C@H](CO)N3C)c1,4.36% (inactive)
16,C[C@@H]1CCCCO[C@@H](CN(C)Cc2ccccc2)[C@@H](C)CN([C@H](C)CO)C(=O)c2cc(NC(=O)Nc3ccc(C(F)(F)F)cc3)ccc2O1,2.73% (inactive)
17,C[C@@H]1CN([C@H](C)CO)C(=O)Cc2cc(NC(=O)Nc3ccc(F)cc3)ccc2O[C@H]1CN(C)C(=O)Nc1ccc(C(F)(F)F)cc1,6.12% (inactive)
18,C[C@H](CO)N1C[C@H](C)[C@@H](CN(C)Cc2ccc(Oc3ccccc3)cc2)OCc2ccccc2-c2c(n(C)c3ccccc23)C1=O,7.72% (inactive)
19,C[C@@H]1CCCCO[C@@H](CN(C)CC2CCCCC2)[C@@H](C)CN([C@@H](C)CO)C(=O)c2cc(NC(=O)Nc3ccc(C(F)(F)F)cc3)ccc2O1,8.38% (inactive)
20,C[C@H]1CCCCO[C@H](CN(C)S(=O)(=O)c2ccc(Cl)cc2)[C@@H](C)CN([C@@H](C)CO)C(=O)c2cc(NS(=O)(=O)c3ccc(Cl)cc3)ccc2O1,21.3% (inactive)
